Consider 16 molecules from PubChem BioAssay (NCI).

What all share (test): NCI-60 one-dose screen, 48 h (100 = growth as untreated, 0 = no growth, -100 = all killed)
What all share (conditions): 10 µM unless noted

Test [1] concerns SR leukemia.
The subject of test [2] is OVCAR-8 ovarian.
Test [3] concerns OVCAR-4 ovarian.
Test [4] has as its system SK-OV-3 ovarian.
In test [5] the test system is IGROV1 ovarian.
The test system of test [6] is OVCAR-3 ovarian.
Test [7] deals with HS 578T breast.
The subject of test [8] is NCI/ADR-RES ovarian.
The subject of test [9] is OVCAR-5 ovarian.
Test [10] concerns RPMI-8226 leukemia.

The panel holds about 83,000 compounds, 20% with a hit somewhere; the sample as a whole holds those more often.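 Single-concentration screen, 48 h exposure, 96-well plates. Endpoint: percent growth. Below 10 = active.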 Unmarked numbers belong to inactive results. The source made the active and inactive calls. Where a SMILES comes first, the peptide text is derived from it. [ ]: non-standard residue; d: D form. ξ: configuration not given here. ξD = NC(CC(=O)O)C(=O)O

Take `CCCC[n+]1c(/C=C\c2c(OC)cc(OC)cc2OC)ccc2ccccc21`: the growth is -34.6% (active) in test [1]; -27.7% (active) in test [2]; 9.07% (active) in [3]; -14.3% (active) in test [4]; 9.69% (active) in [5]; -16.7% (active) in [6]. Also, the growth is 16.4% in test [7] and 76.8% in test [8].

As for `Oc1c(C(Nc2ccccc2)c2ccccc2)ccc2cccnc12` (configuration not stated), the growth was 27.3% in test [1]; 19.8% in test [2]; 59.5% in [9]; 33.2% in test [3]; 40.5% in test [4]; 41.3% in test [5]. Also, the growth in test [6] was 24.3%; in test [7], 70.4%; in test [8], 16.8%.

For the molecule `Cn1ccc(=Nc2ccc(NC(=O)c3ccc(N=c4ccn(C)c5ccc([N+](=O)[O-])cc45)cc3)cc2)cc1`, the growth was 107% in test [1]; 69.3% in test [2]; 87.9% in test [9]; 59.4% in test [3]; 91.4% in test [4]; 64.8% in test [5]. Further, the growth in test [6] was 79.5%; in [7], 100%; in test [8] it was 106%.

On to `CC(C)(C)CC(C)(C)c1ccc(OCCOCCSC(=N)N)cc1`, for which the growth in [1] was -24.4% (active); in test [2] it was 58.5%; in test [9], 73.6%; in test [3], 33%; in test [4], 55.9%; in test [5], 54.9%. Moreover, the growth is 25.3% in [6], 33.9% in [7] and 45.5% in [8].

On to `Cc1cc2nc(CC(=O)c3ccncc3)c(=O)[nH]c2cc1C`, for which the growth in [10] was 103%; in test [2] it was 102%; in test [3] it was 93.8%; in [4], 104%; in test [5] it was 105%; in test [6], 112%. The figures for the growth in [7] and in [8] were 66.8% and 96.8%, respectively.

On to `CCC1CCCCN1C(=S)N/N=C(\C)c1ccccn1` (configuration not stated), for which the growth was 9.93% (active) in test [2]; 30.1% in [9]; -50.2% (active) in [3]; 8.27% (active) in [4]; 2.61% (active) in test [5]; -18.9% (active) in test [6]. For the same molecule, the figures for the growth in [7] and in [8] were -3.92% (active) and 5.77% (active), respectively.

Take `CCCCCCCCCCCC[S+](C)CC(=O)[O-]` (configuration not stated): the growth in test [10] was 26.6%; in [2] it was 45.5%; in [9], 56.5%; in [3], 48.1%; in [4], 41.3%; in [5], 12.8%. For the same molecule, the growth in test [6] was 57.6%; in [7] it was 36.7%; in test [8] it was 99.8%.

As to `c1ccc2sc(SSN3CC4CCC(CC4)C3)nc2c1`, the growth in test [10] is 111%; in test [2] it was 106%; in [3] it was 102%; in [4], 108%; in test [5], 14.6%; in [6], 150%. Moreover, the values for the growth in test [7] and in test [8] were 92.7% and 108%, respectively.

Take `CC1C(c2ccccc2)OCCN1C(=S)Nc1ccc(S(=O)(=O)N2CCCCC2)cc1` (configuration not stated): the growth in test [10] is 80.4%; in test [2] it was 92.5%; in [9], 87.9%; in test [3] it was 106%; in test [4], 110%; in test [5], 106%. The figures for the growth in test [6], in test [7] and in test [8] were 114%, 85.8% and 92.4%, respectively.

Take `CC(C)(C)c1ccc(CCO)cc1`: the growth in [10] is 112%; in [2], 95.8%; in test [9], 91.4%; in [3], 99.4%; in [4], 100%; in test [6], 116%. In test [7], the growth was 135%.

With `NCC(=O)NC(CC(=O)O)C(=O)O` (configuration not stated) (H-Gly-[ξD]-OH), the growth was 107% in test [2]; 107% in [9]; 104% in test [3]; 108% in test [4]; 107% in test [5]; 125% in test [6]. The growth in test [7] was 99%.

In the case of `CCOc1cc(F)c([N+](=O)[O-])cc1[N+](=O)[O-]`, the growth was 24.2% in test [10]; 19.6% in test [2]; 77.9% in [9]; 46.9% in test [3]; 99.3% in test [4]; 91.9% in test [5]. In addition, the values for the growth in test [6], in test [7] and in test [8] were 46.7%, 90.6% and 11.8%, respectively.

With `CCCCCCCCCCCCCCCc1ccc(C(=O)C[n+]2ccccc2)cc1`, the growth in test [10] is -62.2% (active); in test [2], -46.7% (active); in test [9] it was -44.1% (active); in [3], 34.9%; in test [4] it was -50.7% (active); in [6], -93.1% (active). For the same molecule, the growth in test [7] is -37.3% (active); in test [8], -21.5% (active).

Turning to `O=C(Cc1nc2cc(Cl)c(Cl)cc2nc1CC(=O)c1ccccc1)c1ccccc1`, the growth in test [2] was 73.3%; in [9] it was 77.5%; in test [3] it was 74.4%; in [4], 77.4%; in test [5], 61%; in [6], 81.5%. Also, the figures for the growth in test [7] and in [8] were 58.8% and 74.6%, respectively.

Take `O=C(c1ccccc1)c1ccc(O)c2ncccc12`: the growth in test [2] was 8.06% (active); in test [9], 68%; in [3], 15.4%; in [4], 49.8%; in test [5], 17%; in test [6], -36.7% (active). Also, the growth was 52.7% in test [7] and 2.55% (active) in test [8].

As to `Cc1nc([N+](=O)[O-])c(Sc2nncc(-c3ccccc3)n2)n1C`, the growth in test [2] is 89.4%; in [9], 79.7%; in test [3] it was 83.7%; in [4] it was 109%; in test [5], 89.7%; in test [6], 78.5%. The results for the growth in test [7] and in test [8] were 99.1% and 81.3%, respectively.
